Test results as given in PubChem BioAssay (NCI).
Compounds without any hit were thinned out: in the full panel of roughly 83,000, 20% have a hit.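 For each line, cells grew in 96-well plates with the test compound present at a single concentration for 48 hours.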 Active and inactive are the calls of the source. The calls were made as follows: active = growth percent below 10; inactive = the rest.

Columns and labels:
Assay in all cases: NCI-60 one-dose screen, 48 h (100 = growth as untreated, 0 = no growth, -100 = all killed)
Details in all cases: 10 µM unless noted
[1] = tested on: NCI-H23 lung
[2] = tested on: NCI-H226 lung
[3] = tested on: NCI-H322M lung
[4] = tested on: HOP-62 NSCLC
[5] = tested on: NCI-H460 lung
[6] = tested on: HOP-92 NSCLC
[7] = tested on: NCI-H522 lung
[8] = tested on: A549/ATCC NSCLC
[9] = tested on: 786-0 renal
[10] = tested on: COLO 205 colon
[11] = tested on: DU-145 prostate
[12] = tested on: MALME-3M melanoma
[13] = tested on: MDA-MB-231 breast
[14] = tested on: RXF 393 renal
[15] = tested on: SF-268 CNS
[16] = tested on: SF-295 CNS
[17] = tested on: SF-539 CNS
[18] = tested on: UACC-257 melanoma
[19] = tested on: M14 melanoma
[20] = tested on: K-562 leukemia

Measured: growth

CCOc1ccc(Nc2nc(-c3ccc4c(c3)NC(=O)CO4)cs2)cc1
inactive: [1] 45.7% | [2] 46.9% | [3] 84.8% | [4] 95.9% | [5] 40.7% | [6] 87.3% | [7] 14.6% | [8] 71.7% | [9] 71.1% | [10] 88.5% | [11] 77.2% | [12] 69.7% | [13] 58% | [14] 87.3% | [15] 87.1% | [16] 158% | [17] 78.2% | [18] 33% | [19] 68.2%

CCOC(=O)CC1CSC(N/N=C/c2ccc(-n3cccn3)cc2)=N1 (stereo not drawn)
inactive: [1] 101% | [2] 95% | [3] 104% | [4] 105% | [5] 107% | [6] 99.3% | [7] 99.1% | [8] 93.1% | [9] 108% | [10] 126% | [11] 108% | [12] 113% | [13] 101% | [14] 105% | [15] 103% | [16] 107% | [17] 107% | [18] 96.2% | [19] 107%

C=C(CBr)[C@@H]1CC[C@]2(COC(C)=O)CC[C@]3(C)[C@H](CC[C@@H]4[C@@]5(C)CCCNC(C)(C)[C@@H]5CC[C@]43C)[C@@H]12
inactive: [1] 37.7% | [2] 76.9% | [3] 83.1% | [4] 67.9% | [5] 17% | [6] 39.3% | [7] 31.1% | [8] 34.4% | [9] 45.7% | [10] 48.1% | [11] 66.3% | [12] 71% | [13] 65.6% | [14] 56% | [15] 50.3% | [16] 59.5% | [17] 49.7% | [18] 23.4% | [19] 40%

O=C1Nc2ccccc2/C1=C\c1c(-c2ccccc2)nc2ccccn12
active: [1] 8.45% | [19] 3.79%
inactive: [2] 57.6% | [3] 70.1% | [4] 41.3% | [5] 24.3% | [6] 66.6% | [7] 22.3% | [8] 47.1% | [9] 58.7% | [10] 31% | [11] 63.5% | [12] 43.6% | [13] 59.2% | [14] 26.8% | [15] 51.2% | [16] 24% | [17] 49.6% | [18] 87.6%

COc1ccc(Cc2cnc(NC(=O)c3ccc4c(c3)OCCO4)s2)cc1
active: [2] 1.86% | [5] 6.33% | [7] -2.66% | [10] -6.28% | [17] -1.94%
inactive: [1] 18.8% | [3] 41.3% | [4] 29.1% | [6] 57.8% | [8] 16.1% | [9] 26.6% | [11] 14.9% | [12] 55.4% | [13] 37.1% | [14] 19.5% | [15] 34.8% | [16] 10.5% | [18] 46.4% | [19] 15.6%

CCOC(=O)Nc1ccc(-c2ccc3c(c2)NC(=O)/C3=C\c2ccc[nH]2)cc1
inactive: [1] 47.3% | [2] 68% | [3] 63.1% | [4] 91.9% | [5] 37.1% | [6] 102% | [7] 97.8% | [9] 108% | [10] 125% | [11] 110% | [20] 92.3% | [12] 110% | [13] 69.3% | [14] 112% | [15] 100% | [16] 101% | [17] 94% | [18] 113% | [19] 103%

Cc1cc2nc3c4cc([N+](=O)[O-])ccc4n(CCN(C)C)c3nc2cc1C
active: [1] -26.8% | [2] -25.3% | [3] -15.1% | [4] 5.3% | [5] 1.25% | [6] -10.7% | [7] -17% | [9] 5.9% | [10] -42.3% | [11] 8.55% | [20] 0.995% | [12] -40.1% | [13] -1.27% | [14] -50.6% | [15] -0.874% | [16] 0.581% | [17] -14.5% | [18] -1.98% | [19] -27.3%

CCOC(=O)c1cc(C(=O)c2ccc(Br)cc2)n2ccc(/C=C/c3cc[n+](CC(=O)c4ccc(OC)cc4)cc3)cc12
active: [20] 3.23%
inactive: [1] 92.5% | [2] 101% | [3] 96.2% | [4] 100% | [5] 96.4% | [6] 96.4% | [7] 91.8% | [8] 73.3% | [10] 91.7% | [11] 87% | [12] 97.9% | [13] 71.6% | [14] 94.4% | [15] 110% | [16] 103% | [17] 102% | [18] 100% | [19] 95.9%

Nc1n[nH]c2cccc(C#Cc3cccc(C(=O)Nc4cc(CN5CCOCC5)cc(C(F)(F)F)c4)c3)c12
inactive: [1] 38.4% | [2] 26.7% | [3] 62.1% | [4] 38.7% | [5] 26.6% | [7] 39.3% | [9] 63.8% | [10] 14.6% | [11] 58.9% | [13] 19.6% | [14] 24% | [15] 41.9% | [16] 54.6% | [18] 33%
active: [6] -7.48% | [20] 4.98% | [12] 0.564% | [17] 8.6% | [19] 6.89%

CN(C)CCC(=O)c1ccc([N+](=O)[O-])cc1
active: [7] -23%
inactive: [1] 109% | [2] 94.8% | [3] 104% | [4] 98.6% | [5] 107% | [6] 89.2% | [8] 109% | [10] 107% | [11] 108% | [20] 114% | [12] 104% | [13] 100% | [14] 108% | [15] 112% | [16] 103% | [17] 96.4% | [18] 108% | [19] 102%

COc1ccc(CC(C)=C(c2ccc(OCCN3CCCCCC3)cc2)c2ccc(OCCN3CCCCCC3)cc2)cc1
active: [1] -87.9% | [2] -74.4% | [3] -99.3% | [4] -77.4% | [5] -95% | [6] -73.7% | [7] -82.4% | [9] -72.1% | [10] -67.5% | [11] -96.2% | [20] -55.4% | [12] -91.9% | [13] -98.2% | [14] -82.1% | [15] -81.2% | [16] -93.3% | [17] -95.8% | [18] -76.3% | [19] -67.3%

O=C(Cn1c[n+](CC(=O)c2ccc(-c3ccccc3)cc2)c2ccccc21)Nc1cccc2cccnc12
active: [6] -4.57% | [7] 2.6% | [10] -61.8% | [12] 8.16% | [13] -7.75%
inactive: [1] 23.8% | [2] 50.4% | [3] 77.2% | [4] 43.2% | [5] 28.7% | [9] 44.4% | [11] 36.9% | [20] 12.6% | [14] 83.7% | [15] 20.3% | [16] 78.1% | [17] 23.6% | [18] 10.1% | [19] 28.1%
